The values below come from PubChem BioAssay AID2069 (Sanford-Burnham Center for Chemical Genomics, 2009).

The campaign covered roughly 1,200 compounds. About 210 (18%) were called active. Only a sample is shown. A number with no mark means an inactive call. No stated cut-off is given here; in the data, active means inhibition above about 30%; inactive means the rest.

One may read the inhibition as the drop in the measured response relative to a control, in per cent.

The assay in a line: fluorescence readout artefact check – biochemical, HTRF, uHTS, artefact control for SUMOylation inhibitor project, confirmation (AID 2069). The settings on record: HTRF interference counterscreen, at 35 µM, hits give high values. On the technique in general: Time-resolved FRET reads energy transfer from a long-lived donor to a nearby acceptor.
As to `N#Cc1c(-c2ccco2)cc(-c2cccnc2)nc1N`, the inhibition is 25.1%. Take `CSCC[C@H](NC(=O)Cc1c(C)c2c(cc(C)c3c(C)c(C)oc32)oc1=O)C(=O)O`: the inhibition was 48.5% (active).

In the case of `COc1cccc(C(=O)Nc2cccc(C(=O)NC3=NN(c4c(Cl)cc(Cl)cc4Cl)C(=O)C3)c2)c1`, the inhibition was -11.8%.

Take `COc1ccc(C(=O)N2CCC(O)(c3ccc(F)cc3)CC2)cc1OC`: the inhibition is 39% (active). For `COc1cc(/C=C2\C(=O)N(c3ccc(S(N)(=O)=O)cc3)N=C2C)ccc1OC(=O)c1ccco1` the value was 19.1%; for `COc1ccc(N2C(=O)[C@@H]3[C@H](C2=O)[C@H]2c4ccccc4C=CN2[C@@H]3C(C)=O)cc1`, 9.4%. For the molecule `CC1=CC2(O)OCCN(CCO)C2=CC1=O` (configuration not stated), the inhibition is 4.6%.

For `Cc1cccn2c(=O)c3cc(C(=O)NC4CCCCCC4)sc3nc12`, the inhibition was 31.1% (active). For `COc1ccccc1CNC(=O)COC(=O)c1cc(-c2ccco2)nc2ccccc12` the value was 12.6%; for `O=C(O)CSc1cc(C(=O)c2cc(F)ccc2O)cn2c(=O)c3c(-c4ccccc4)csc3nc12`, 28.9%. With `CC1(OC(=O)c2cccs2)C(=O)C=C2C=C3CCCN3C=C2C1=O` (configuration not stated), the inhibition was 7.4%. Then `S=C(Nc1ccc2nsnc2c1)N1CCCC1`, with 35.6% (active); and `O=c1c2ccccc2oc2cc(NCCCN3CCOCC3)ccc12`, with 57.9% (active); and `O=C(O)c1ccc(C(=O)Nc2cccc3ccccc23)c(C(=O)O)c1`, with 4.4%. For `Cc1ccc(C(=O)NC(C)c2nc3ccccc3n2CC(=O)Nc2c(C)cc(C)cc2C)cc1` (configuration not stated), the inhibition is 25.5%. For `O=C(CN1C(=O)CSC1=O)Nc1ccc(C(=O)O)cc1`, the inhibition was 1.7%. Regarding `COCC(C)N1C(=O)Cc2c1nc(N)c1c(N)nc(N3CCN(c4ccccc4F)CC3)c(C#N)c21` (configuration not stated), the inhibition is 19.1%. For `CC1=NN(c2ccccc2)C(=O)/C1=C\c1cn(CCC#N)nc1-c1ccc(Cl)cc1` the value was -15.8%; for `O=C1Nc2ccc([N+](=O)[O-])cc2C1=Nc1cccc(CO)c1`, 3.75%. For `NC(=O)c1ccc(N=C2C(=O)Nc3ccc([N+](=O)[O-])cc32)cc1` the value was -4.65%; for `O=C(Nc1ccc2oc(-c3cccc4ccccc34)nc2c1)c1ncn[nH]1`, 16.2%. For `NC(=O)CC(NC(=O)Cc1ccc(Br)cc1)c1ccc(N2CCC(Br)CC2)c([N+](=O)[O-])c1` (configuration not stated) the value was 4.65%. Take `CCOC(=O)Cn1c(=NC(=O)c2sc3ccccc3c2Cl)sc2cc(S(N)(=O)=O)ccc21`: the inhibition was 8.1%. For `O=c1oc2cc(O)ccc2cc1-c1ccc(F)cc1` the value was 45.8% (active). For `O=C(Nc1ccc(N2CCOCC2)c2nonc12)C1CCCC1` the value was -18.9%; for `COc1ccc(-n2nc3cc(C)c(N)c(Br)c3n2)cc1`, -14.3%; for `CC1=C(C#N)C(=O)NC(=O)/C1=C\c1ccc(-c2ccc(C)cc2[N+](=O)[O-])o1`, -1.55%. For `O=C(O)c1cc2cccc(S(=O)(=O)N3CCOCC3)c2cc1O` the value was 49.6% (active). For the molecule `COc1cccc(-c2[nH]nc3c2C(c2ccsc2)C(C#N)=C(N)O3)c1` (configuration not stated), the inhibition was -11%. For `CCCCC[C@H](O)/C=C/[C@@H]1[C@@H](C/C=C\CCCC(=O)OC)[C@@H](O)C[C@H]1O` the value was 23.6%. Then `C/C(=N\OCc1nc2ccccc2c(=O)n1/N=C/c1cc([N+](=O)[O-])ccc1O)c1ccccc1`, with -16.2%; and `COCCN(CCOC)S(=O)(=O)c1ccc(C(=O)Nc2nc3c(s2)CCc2ccccc2-3)cc1`, with 36.7% (active); and `Cc1ccc(-n2nc(C)c3c2OC(N)=C(C#N)C3c2ccoc2)cc1` (configuration not stated), with 1.75%. Then `COc1cccc(NS(=O)(=O)c2ccc3c(c2)C2C=CCC2C(c2ccc(C(=O)O)cc2)N3)c1` (configuration not stated), with 8.05%; and `Brc1ccc(OCCN2CCOCC2)cc1`, with -8.15%. For `COc1ccc(-c2ccnc3nc(/N=C/N(C)C)nn23)cc1`, the inhibition is 44.7% (active). As to `COc1ccc(C)c2sc(NC(=O)c3cccc(N4C(=O)CCC4=O)c3)nc12`, the inhibition was 21%. Turning to `O=C(NC1(O)C(=O)c2ccccc2C1=O)c1ccccc1`, the inhibition was 57.5% (active). Then `O=C(Cn1nnc2ccccc21)NCc1ccccc1`, with -8.55%; and `Cc1ccc(NC(=O)Cn2c(O)c(N=NC(=O)c3cc4ccccc4cc3O)c3ccccc32)cc1`, with 8.55%; and `O=c1cc(CSc2nnnn2-c2ccccc2)nc(Nc2ccc(F)cc2)[nH]1`, with 3.3%. With `CNS(=O)(=O)c1ccc2nc(NC(=O)/C=C/c3ccco3)sc2c1`, the inhibition is 25.6%. For `COc1ccc(CC2S/C(=N/N=C/c3ccccc3O)NC2=O)cc1` (configuration not stated) the value was 65.5% (active); for `COc1ccc(-c2nc(SCC(=O)Nc3cc(C)on3)n[nH]2)cc1`, 22.4%.

Regarding `COc1ccc2oc(=O)c(/C(C)=N/NC(=O)c3ccncc3)cc2c1`, the inhibition is 18.8%. Then `C#CCOc1ccc(/C=C2/C(=O)N(c3cccc(C(=O)O)c3)N=C2C)cc1OC`, with -5.85%. For `CCN1C(=O)c2cccc3c(N)ccc1c23` the value was -24.4%; for `N#Cc1c(=O)c2nc(NCc3ccccc3)ncc2n2ccccc12`, 26%; for `N=C1S/C(=C\c2ccc(O)cc2)C(=O)N1c1ccc(F)cc1`, 14.8%. Then `COc1ccccc1/C=N/NC(=O)c1ccc(CN2C(=O)c3cccc4cccc2c34)cc1`, with 48.2% (active); and `COc1ccc(N=C2NC(=O)/C(=C\c3ccco3)S2)cc1`, with 4.75%; and `N#Cc1sc2nc(-c3ccccc3)cc(-c3ccco3)c2c1N`, with 26.3%.

`CC1=NOC(=O)/C1=C\c1ccc(-c2cc(Cl)ccc2Cl)o1`: the inhibition was 11%. For `O=C(O)/C=C/C(=O)Nc1ccc(O)cc1` the value was -0.1%; for `O=C(CNc1cccc2ccccc12)N/N=C/c1ccccn1`, 17.4%. For `c1cc(Nc2ncnc3sc4c(c23)CCC4)ccn1` the value was 42.9% (active). `O=c1c2cc(N3CCOCC3)ccc2[nH]c(=S)n1CC1CCCO1` (configuration not stated): the inhibition was 55.1% (active).
